Screen size: about 230,000 compounds; about 1,500 (0.65%) were called active. About 3% were inconclusive and are not listed. Calls come from the whole dose curve; as a rule, active = well fitted inhibition curve with a large enough effect; inconclusive = small, poorly fitted or top-dose-only effect; inactive = no such curve, though single readings can be large or run the other way. The list comes from a sample in which actives are over-represented; it also holds similar structures and randomly drawn compounds. A call without a number means that no potency is given here.
Potency is the fitted concentration of half-maximal effect.

The test deals with Lethal(3)malignant brain tumor-like protein 1 (Homo sapiens) (UniProt Q9Y468). The experiment in a line: qHTS Assay for the Inhibitors of L3MBTL1. Note: nearly all actives have a fitted effect of over 60% in size. The settings on record: AlphaScreen L3MBTL1–H3K9me1 peptide binding; series mostly up to 57.1 µM. The essentials: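 First, the protein-peptide complex forms for 30 min at room temperature (L3MBTL1 50 nM, biotinylated H3K9me1 peptide 75 nM). Next, compounds are pin-transferred and incubated 30 min. Finally, AlphaScreen beads are added and read after 30 min.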
Sequence of Lethal(3)malignant brain tumor-like protein 1 (Homo sapiens) (Q9Y468 whole entry, looked up): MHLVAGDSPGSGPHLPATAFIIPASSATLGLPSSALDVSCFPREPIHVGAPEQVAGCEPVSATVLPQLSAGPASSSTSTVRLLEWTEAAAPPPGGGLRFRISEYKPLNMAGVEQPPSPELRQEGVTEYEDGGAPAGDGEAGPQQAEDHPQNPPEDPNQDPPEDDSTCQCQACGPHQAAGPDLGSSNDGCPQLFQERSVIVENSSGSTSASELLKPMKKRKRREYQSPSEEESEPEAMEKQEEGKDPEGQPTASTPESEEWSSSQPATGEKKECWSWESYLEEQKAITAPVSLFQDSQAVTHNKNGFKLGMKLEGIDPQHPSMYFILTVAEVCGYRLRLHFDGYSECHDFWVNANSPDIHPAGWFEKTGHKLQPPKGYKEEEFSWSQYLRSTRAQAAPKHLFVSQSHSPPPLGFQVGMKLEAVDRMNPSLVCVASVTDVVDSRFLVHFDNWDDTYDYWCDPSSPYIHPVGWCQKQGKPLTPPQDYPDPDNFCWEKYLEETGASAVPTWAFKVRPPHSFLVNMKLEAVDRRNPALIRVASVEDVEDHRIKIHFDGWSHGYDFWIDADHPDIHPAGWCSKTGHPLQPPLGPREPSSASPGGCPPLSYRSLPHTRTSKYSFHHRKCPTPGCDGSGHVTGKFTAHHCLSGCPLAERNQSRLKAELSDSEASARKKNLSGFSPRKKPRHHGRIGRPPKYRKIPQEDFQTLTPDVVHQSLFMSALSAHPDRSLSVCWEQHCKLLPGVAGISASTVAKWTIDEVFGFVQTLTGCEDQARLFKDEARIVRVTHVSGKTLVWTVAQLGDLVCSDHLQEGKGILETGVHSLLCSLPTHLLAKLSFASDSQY
For orientation: In qHTS, concentration-response curves come from the screen itself.
For `CC(NC(=O)c1ccccc1C(=O)O)c1ccc(-n2ccnc2)cc1` (stereo not drawn), the Potency result is “inactive”.

In the case of `O=C(Nc1ncccc1O)c1ccc(C(=O)c2ccccc2)cc1`, the Potency entry was “inactive”.

In the case of `COc1ccc2c(C(=O)c3ccc(C)cc3)n(CCC(N)=O)[n+]([O-])c2c1`, the Potency result was “inactive”.

For `CC(=O)C[C@H](O)CC(=O)[C@@H]1OC(=O)[C@@H](C)C/C=C\Cc2ccccc21`, the Potency result is “inactive”.

Consider `CC(C)(C)NS(=O)(=O)NC(=O)C1=C(N2CCCC2)COC1=O`, for which the Potency entry was “inactive”.

For `Nc1ccc(Nc2cc(O)c3ncccc3c2)cc1`, the Potency was 11.2 µM (active).

As for `CCOc1cc(N2CCOCC2)c(OCC)cc1NC(=O)COc1cccc2cccnc12`, the Potency entry was “inactive”.

As for `Cc1ccc(C2(C)NC(=O)N(CC(=O)N3CC(=O)Nc4ccccc43)C2=O)cc1` (stereo not drawn), the Potency entry was “inactive”.

On to `COc1ccc(Cl)cc1NC(=O)CN(C)C(=O)c1cc2ccccc2cc1OC`, for which the Potency entry is “inactive”.

`COc1ccc(Cc2nnc(N/N=C/c3ccccc3O)[nH]c2=O)cc1OC`: the Potency is 8.91 µM (active).

In the case of `CCN(C(=O)Cc1nc(N)n[nH]1)C1(C(=O)Nc2ccccc2)CCCCC1`, the Potency was 11.2 µM (active).

With `CCCc1nc2c(c(=O)c3ccccc3n2C)c(=O)n1-c1cc(C)cc(C)c1`, the Potency entry was “inactive”.

Take `CCN(CC)C(CNC(=O)CSc1nnnn1-c1cccc(F)c1)c1ccco1` (stereo not drawn): the Potency result was “inactive”.

Regarding `Cc1nc(-c2ccc(F)cc2)c(CC(=O)Nc2cccc(S(=O)(=O)N3CCOCC3)c2)s1`, the Potency entry was “inactive”.

As to `Cc1occc1-c1nnc(SCC(=O)NC2(C#N)CCCC2)n1C`, the Potency entry is “inactive”.

With `Cc1ccc(OCC(=O)NC(C)c2ccccc2)cc1C` (stereo not drawn), the Potency entry was “inactive”.

As to `COc1ccc(Cc2nnc(NC(=O)c3ccc(OC)cc3OC)s2)cc1`, the activity, negative = inhibition was 1.66% [at 2.29 µM] (inactive).

For the molecule `CCOc1cc(/C=N/O)cc(Br)c1OC`, the Potency result is “inactive”.

Consider `CCCCN(C(=O)CCNC(=O)NC12CC3CC(CC(C3)C1)C2)c1c(N)n(CCCC)c(=O)[nH]c1=O`, for which the Potency result is “inactive”.

As to `CN(CC(=O)O)C(=O)c1ccccc1`, the Potency entry was “inactive”.

Take `CCOCCOC(=O)C1=C(C)NC(=O)NC1c1ccc2c(c1)OCO2` (stereo not drawn): the Potency entry is “inactive”.

As for `CCC(CO)Oc1cc(NC(=O)c2cccc3ccccc23)c2ncn(C(C)C)c2c1` (stereo not drawn), the Potency result was “inactive”.

In the case of `Cc1ccc(S(=O)(=O)NC[C@H]2O[C@@H](n3cnc4c(N)ncnc43)[C@H](O)[C@@H]2O)s1`, the Potency entry was “inactive”.

Regarding `COc1ccc(C(=O)COC(=O)C(O)c2ccccc2)c(OC)c1` (stereo not drawn), the Potency result was “inactive”.

With `COCC(=O)N1CCCC(C(=O)c2ccc(C(F)(F)F)cc2)C1` (stereo not drawn), the Potency result is “inactive”.

Regarding `O=C(Nc1nnc(SCc2ccccc2)s1)c1ccco1`, the Potency entry is “inactive”.

As to `CC(OC(=O)c1ccc([N+](=O)[O-])cc1)C(=O)NCC1CCCCC1` (stereo not drawn), the Potency entry is “inactive”.

Regarding `CCOC(=O)Cc1csc(NC(=O)Nc2ccccc2)n1`, the Potency entry was “inactive”.

`CC(OC(=O)CNC(=O)c1ccc(Cl)c([N+](=O)[O-])c1)C(=O)NCc1ccco1` (stereo not drawn): the Potency result was “inactive”.

In the case of `COc1ccc(S(=O)(=O)N2CCCCC2)cc1NC(=O)COc1ccccc1`, the Potency entry is “inactive”.

In the case of `COc1ccccc1C(CNC(=O)c1cccc(S(=O)(=O)Nc2ccc(F)cc2)c1)N(C)C` (stereo not drawn), the Potency entry is “inactive”.

As to `Cc1ccccc1NC(=S)NC(=O)Cc1ccc(Cl)cc1`, the Potency entry was “inactive”.

For the molecule `C=C1c2c(Cl)ccc(O)c2C(O)=C2C(=O)[C@]3(O)C(O)=C(C(N)=O)C(=O)[C@@H](N(C)C)[C@@H]3[C@@H](O)C12` (stereo partly drawn), the Potency is 0.447 µM (active).

For `COc1ccccc1N1CC(C(=O)NCCN2C(=O)S/C(=C\c3cccnc3)C2=O)CC1=O` (stereo not drawn), the Potency entry was “inactive”.

Turning to `CC(C)(C)c1ccc(NC(=O)NCc2ccco2)cc1`, the Potency entry was “inactive”.

On to `O=C(COc1coc(CN2CCN(c3ccccc3)CC2)cc1=O)N1CCc2ccccc21`, for which the Potency entry is “inactive”.

Consider `COc1ccc2c(CC(=O)NNC(=O)c3ccccc3F)coc2c1`, for which the Potency entry was “inactive”.

Take `Cc1cc(C)c2nc(-c3ccco3)cc(C(=O)O)c2c1`: the Potency is 3.16 µM (active).

As for `CC1CN(C(=O)c2ccc([N+](=O)[O-])s2)CC(C)O1` (stereo not drawn), the Potency result was “inactive”.

Regarding `CC(=O)c1c(C)[nH]c(C(=O)COc2ccc3c(C)cc(=O)oc3c2)c1C`, the Potency entry was “inactive”.

Turning to `O=C(Cc1ccc(S(=O)(=O)N2CCOCC2)s1)N1CCN(c2ccc(C(F)(F)F)cc2[N+](=O)[O-])CC1`, the Potency entry is “inactive”.

For the molecule `O=[N+]([O-])c1ccc(C=Nc2ccc(Cl)cc2Cl)s1`, the Potency was 25.1 µM (active).

On to `O=C(CN1CCN(c2ccccc2O)CC1)NC(=O)NCc1ccccc1`, for which the Potency result was “inactive”.

Take `CSc1nnc(SCc2nc3sc(C(=O)O)c(C)c3c(=O)[nH]2)s1`: the Potency was 3.16 µM (active).

On to `O=C(NCc1ccccn1)c1ccc2nc(-c3ccco3)c(-c3ccco3)nc2c1`, for which the Potency is 3.55 µM (active).

Turning to `COC(OC)c1ccnc(SCc2ccccc2Cl)n1`, the Potency result is “inactive”.

With `O=C(COC(=O)c1ccc(O)cc1)Nc1nccs1`, the Potency result was “inactive”.

In the case of `Cc1c(OC(C)C(=O)NCC2CCC(C(=O)O)CC2)ccc2c1oc(=O)c1ccccc12` (stereo not drawn), the Potency entry is “inactive”.

`Cn1cccc1/C=C1\SC(=O)N(CC(=O)Nc2ccc(F)cc2)C1=O`: the Potency result was “inactive”.

Take `COc1ccc(-c2nnc(SCC(=O)c3cccs3)o2)c(OC)c1`: the Potency entry is “inactive”.

Consider `Cc1csc(=O)n1CC(=O)Nc1ccc(S(C)(=O)=O)cc1`, for which the Potency entry is “inactive”.

For the molecule `CCOc1ccc(NC(=O)c2ccc(NC(=O)COC(=O)c3ccc(NC(=O)CC#N)cc3)cc2)cc1`, the Potency is 1.58 µM (active).

In the case of `CCCCN1C(=O)C(C)=C(C)C1OCCc1ccc(OC)c(OC)c1` (stereo not drawn), the activity, negative = inhibition was 0.955% [at 2.29 µM] (inactive).

The record behind these values is PubChem BioAssay AID485360 (National Center for Advancing Translational Sciences (NCATS), 2010).
